In the library only some 3.3% were active in any assay of this set; here they are far more common.
Cl transport mod: modulators of human KCC2 chloride dependent transport; Q9H2X9; KCC2 cells, thallium flux FluoZin-2 fluorescence; B-score of Tl+ flux slope (higher = more flux/activation; lower = inhibition) at 10 µM; 2.2% of 190,000 active;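 active = thallium flux slope and its plate-corrected score both differing from the plate sample mean at a set confidence after two filtering rounds, in either direction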;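 note: slope of fluorescence scaled to starting intensity during 10 to 20 s after thallium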
Cardio protect: myocardial damage modulation in H9c2 cells | protection from H2O2 cell death, % at 20 µM | 0.63% of 360,000 active | H9c2 cardiomyocytes, H2O2 injury protection, ATPLite, 2 h;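 active = compounds giving at least 50% protection of heart cells from peroxide-induced death in the single-dose screen, raw or plate-pattern-corrected value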;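 note: 0% = DMSO wells with peroxide and 100% = DMSO wells without peroxide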
Calb FLC: affects C. albicans growth with fluconazole. C. albicans CaCi-2 (fluconazole-resistant clinical isolate) + fluconazole, Alamar Blue growth, 48 h. growth inhibition, % (no concentration beside the values). 0.57% of 300,000 active. AID 1979;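 active = growth inhibition above about 58% in most replicates, limit read from the data, passing the limit was not always enough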;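 note: all wells also contain fluconazole at 8 µg/ml as a sub-toxic cotreatment; 0% = median of DMSO wells and 100% = median of geldanamycin control wells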
Efflux pump mplx: inhibitors of Candida antifungal efflux pumps expressed in yeast | inhibition, % at 10 µM | 0.44% of 330,000 active | S. cerevisiae Candida pump triplex, Nile Red efflux | AID 485275;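 active = plate passing quality check with inhibition over a set limit, or well fluorescence over plate mean plus 4 SD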;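 note: Nile Red retained in pooled yeast measured as flow cytometry median fluorescence; 0% = buffer negative control and 100% = Enniatin B positive control; higher means more Nile Red kept so more efflux inhibition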
PHOSPHO1 inh: PHOSPHO1 (human) inhibition; inhibition, % at 13.3 µM; recombinant PHOSPHO1, absorbance phosphatase assay; 1.1% of 290,000 active; AID 1565; Q8TCT1; in the data active = inhibition above about 60%
* = called active by the depositor; ? = inconclusive; nt = no result shown.

SMILES | Cl transport mod | Cardio protect | Calb FLC | Efflux pump mplx | PHOSPHO1 inh
Cc1cccc(C(=O)NC(=S)N2CCc3ccccc3C2)c1 | 125* | 5 | 7 | 0 | -1
COc1ccc(S(=O)(=O)NCC2CCC(C(=O)NCc3ccc(F)cc3)CC2)cc1 (configuration not stated) | nt | -8 | 16 | 0 | 14
O=S(=O)(c1ccccc1)c1nc(Nc2ccccc2N2CCOCC2)sc1Cl | -0.56 | 1 | 1 | 0 | 79*
CCOC(=O)N=Nc1c(O)n(CC)c2ccccc12 | -0.14 | -2 | 1 | 0 | 1
CCOC(=O)CCCn1ccc2cc(S(=O)(=O)N3CCCC3)ccc21 | nt | -5 | 3 | 0 | 37
O=c1[nH]cnc2sc3c(c12)CCC3 | 0.43 | 60* | 1 | 0 | 16
COc1ccc(/C=N/NC(=O)c2ccc[nH]2)cc1 | nt | -14 | -15 | 0 | 24
COc1cccc(-c2nn3c(-c4cccc(C)c4)nnc3s2)c1 | -0.71 | 29 | 16 | 1 | -28
CC(C)/C(=N\NC(=O)Nc1ccccc1)c1ccccc1 | 0.013 | 2 | -28 | 0 | 52
COc1ccc(S(=O)(=O)N2CCC(C(=O)NC3CC3)CC2)cc1OC | nt | -3 | -2 | 0 | 18
CCCCn1c(SCC(=O)/C(C#N)=C(\C)N)nc2ccccc2c1=O | 24* | 0 | -15 | 0 | 12
Cc1ccc(O)c(NC(=O)c2ccc3c(c2)C(=O)N(Cc2cccnc2)C3=O)c1 | nt | 13 | -4 | 0 | 63*
CCCCOc1ccc(-c2nc(=S)[nH][nH]2)cc1 | nt | 2 | -3 | 0 | 80*
Cc1cc(NC(=O)c2noc3c2CCc2ccccc2-3)no1 | nt | 0 | -5 | 0 | -2
Cc1cccc(NC(=O)COc2cccc3c2CCNC3=O)c1 | nt | 59* | nt | nt | nt
CCCc1cc2c(cc1NC(=O)c1ccc(Br)cc1)OCO2 | -0.16 | 56* | -7 | 0 | 23
COc1ccc(C(=O)Nc2cccc(C(=O)Nc3cc(C)ccn3)c2)cc1 | nt | -8 | nt | nt | nt
CCCn1c(=O)c2ccccc2n2c(SCC(=O)N3CCc4ccccc4C3)nnc12 | -4.1* | 2 | 16 | 0 | -3
CN(CC(=O)Nc1c(Cl)cccc1Cl)C(=O)Cn1[nH]c(=O)c2ccccc2c1=O | nt | 76* | nt | 0 | nt
COc1ccc(-c2ccc(C(=S)N3CCN(C(C)=O)CC3)o2)cc1 | 0.78 | 5 | 1 | 0 | 85*
CCCCN(C(=O)CCCSc1nc2ccccc2[nH]1)c1c(N)n(Cc2ccccc2)c(=O)[nH]c1=O | nt | 2 | 7 | 0 | 5
CN1C(=O)N(C)c2cccc3cccc1c23 | nt | -2 | 10 | 0 | 11
COc1cc(/C=N/NC(=O)c2cc(-c3ccc4c(c3)OCO4)n[nH]2)ccc1O | -0.28 | 74* | -7 | 0 | 14
CCOC(=O)c1cc(-c2ccc(Cl)cc2)nc2c1c(=O)[nH]c(=O)n2CCOC | 0.19 | 3 | 37 | 0 | -10
CCOC(=O)C1=C(C)NC(C)=C(C(=O)OCCNC(=O)c2cccnc2)C1c1cccc([N+](=O)[O-])c1 (configuration not stated) | -1.1 | 69* | -1 | 0 | -5
SMILES | Cl transport mod | Cardio protect | Calb FLC | Efflux pump mplx | PHOSPHO1 inh
COc1ccccc1NS(=O)(=O)c1ccc2oc(SCC(=O)N3CCNC3=O)nc2c1 | nt | 54* | nt | 0 | nt
COc1cc(-c2cc(C(=O)NCc3ccco3)c3ccccc3n2)cc(OC)c1OC | nt | 59* | 29 | 1 | 12
COc1cc([C@@H]2c3cc4c(cc3[C@@H](NC3CCN(Cc5ccccc5)CC3)[C@H]3COC(=O)[C@H]23)OCO4)cc(OC)c1O | -0.26 | nt | 101* | nt | 35
CCn1c(SCC(=O)c2cc(C)n(C)c2C)nnc1-c1ccccc1 | 0.19 | -6 | -1 | 0 | 62*
CCCCN(C=O)c1c(CC)nc2c(OCCOc3ccc(F)cc3)cccn12 | nt | -4 | nt | nt | nt
CCc1nnc2n1N=C(c1ccc([N+](=O)[O-])cc1)CS2 | 0.15 | 2 | 4 | 0 | 30
CC(C)(C)OC(=O)C[C@H]1C/C=C\C[C@@H](CC(=O)N[C@@H](CO)Cc2ccccc2)C(=O)NC[C@@H](c2ccccc2)OC1=O | nt | 18 | nt | 0 | nt
Nc1[nH][nH]c(=O)c1N=Nc1cccc(Cl)c1 | nt | -1 | -17 | 0 | 1
CN(CC(=O)Nc1ccc(F)c(F)c1F)C(=O)c1ccc(-n2cncn2)cc1 | nt | 3 | nt | 0 | nt
Cc1ccc(O)c(N=NC2=C(O)CC(C)(C)CC2=O)c1 | 1.1 | 8 | 85* | 0 | -13
COc1ccc(OC)c(C2CC(=O)N3CN(c4cccc(Cl)c4)CSC3=C2C#N)c1 (configuration not stated) | nt | 3 | 0 | 0 | 94*
Cc1ccc(S(=O)(=O)Cc2nnnn2-c2ccccc2)cc1 | nt | 2 | 5 | 0 | 58
COc1ccc(CCC(=O)NC(C)C2CCCO2)cc1 (configuration not stated) | nt | 9 | -4 | 0 | 14
CCOc1cc(CNCC(O)c2ccccc2)cc(Cl)c1OC (configuration not stated) | 0.22 | -4 | ? | 0 | 62*
CNc1sc(C(=O)c2ccc(F)cc2)c(N)c1-c1nc2ccccc2s1 | 9.9* | -11 | 25 | 0 | 28
C/C(=N\Nc1ccc(F)cc1F)c1ccc(Br)s1 | 1.2 | -9 | 102* | 0 | -18
CCSc1cc(N2CCCC2)nc(-c2ccccc2)n1 | -0.11 | -12 | -4 | 0 | 30
Cc1ccc(S(=O)(=O)N2CCCCC2)cc1NC(=O)Cn1c(=O)cnc2ccccc21 | -0.38 | -3 | 7 | 0 | 60*
COc1cc(/C=C(\C#N)c2nc3ccc(C)cc3[nH]2)c([N+](=O)[O-])cc1OC | nt | 85* | -3 | 0 | -3
CN(C)c1ncnc2c1NC1=C(S2)C(=NCCCC(=O)O)CC(C)(C)C1 | 0.31 | 7 | -10 | 0 | 87*
CN(C)c1ccc(C(C(=O)NCC2CCCO2)N(Cc2ccccc2)C(=O)c2snc(C(N)=O)c2N)cc1 (configuration not stated) | nt | 51* | 4 | 0 | -143
CCn1c(SC/C=C/c2ccccc2)nnc1-c1cccs1 | nt | -7 | -1 | 0 | 32
Nc1c(S(=O)(=O)c2ccccc2)c2nc3ccccc3nc2n1CCN1CCOCC1 | 0.44 | 2 | 88* | 0 | -12

Screening data from PubChem.
